Results as given in PubChem BioAssay (Tox21).
Several values for one entry are separate records, joined by “and”; a condition that tells them apart may be missing. Equal values may be shown once. Results filed as inconclusive are left out. Some structures have more than one record in an assay (separate samples or runs), and their calls can disagree. Activity calls are given as the source filed them. Unless noted, calls come from the whole dose curve; as a rule, active = well fitted curve in the direction sought with a large enough effect in the repeat runs; inconclusive = weak or mixed curves; inactive = no such curve, though single readings can be large; an effect the other way counts as inactive or inconclusive.

What was measured:
[1] = qHTS assay to identify small molecule agonists of the vitamin D receptor (VDR) signaling pathway - cell viability counter screen (AID 743224); note: nearly all actives have a fitted effect of over 50% in size; note: potency is the fitted concentration of half-maximal effect
Method in brief: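 Plated VDR-bla cells (4 h, 37C) received compound, incubated 16 h, then LiveBLAzer substrate 2 h RT; CellTiter-Glo added afterwards, luminescence read at 30 min.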

[2] = qHTS assay to identify small molecule antagonists of the vitamin D receptor (VDR) signaling pathway - cell viability counter screen (AID 743225); note: % is set by controls: 0 for no effect and ±100 for the full control effect; nearly all actives have a fitted effect of over 50% in size
Method in brief: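 Cytotoxicity counter screen read by CellTiter-Glo luminescence (30 min, room temperature) in the same wells as the VDR-bla antagonist readout. HEK 293T VDR-UAS-bla cells had 16 h at 37C with compound and 3 nM (final) 1-alpha,25-dihydroxyvitamin D3, then 2 h with FRET substrate.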

[3] = qHTS assay to identify small molecule agonists of the NFkB signaling pathway - cell viability counter screen (AID 1159515; calls by dose curve; note: % is set by controls: 0 for no effect and ±100 for the full control effect; nearly all actives have a fitted effect of over 55% in size)
Method in brief: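 Using the same wells as the NFkB reporter read, ME-180 NFkB-bla cells given compounds for 5 hr were assessed for viability via CellTiter-Glo, with luminescence taken after a 30 min room-temperature incubation.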

[4] = qHTS assay to identify small molecule agonists of the endoplasmic reticulum stress response signaling pathway (AID 1159516; active = well fitted activation curve with a large enough effect in the signal ratio in the repeat runs, not every such curve was filed as active; the % refers to the signal ratio; note: % is set by controls: 0 for no effect and ±100 for the full control effect)
Method in brief: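 An ESRE-bla HeLa cell assay: compounds were pin-transferred from DMSO onto overnight-plated cells and left 5 hr at 37 C. Substrate was then loaded for 2 hr at room temperature before reading fluorescence at 460 nm and 530 nm.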

[5] = qHTS assay to identify small molecule agonists of the endoplasmic reticulum stress response signaling pathway - cell viability counter screen (AID 1159517; calls by dose curve;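 note: HeLa cells carrying an ER stress response element beta-lactamase reporter; % is set by controls: 0 for no effect and ±100 for the full control effect; nearly all actives have a fitted effect of over 50% in size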)
Method in brief: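 Luminescence readout: CellTiter-Glo, 30 min RT, same wells as the ESRE-bla reporter read. HeLa ESRE-bla, 1,500 cells/well, o/n 37 C; cpd 5 hr 37 C/5% CO2.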

[6] = qHTS assay to identify small molecule antagonists of the retinoid-related orphan receptor gamma (ROR-gamma) signaling pathway - cell viability counter screen (AID 1159520); note: nearly all actives have a fitted effect of over 50% in size; note: potency is the fitted concentration of half-maximal effect; for activity, negative = cytotoxicity: % is set by controls: 0 for no effect and ±100 for the full control effect
Method in brief: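 Tet-on ROR gamma CHO cells (1,000/well) were plated 4 hr, given compounds in DMSO for 2 hr at 37 C, then induced with 1 uM final doxycycline for 16 hr. Viability was read as ATP by CellTiter-Glo luminescence after 30 min.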

[7] = target: Nuclear receptor ROR-gamma (Homo sapiens) (UniProt P51449); experiment: qHTS assay to identify small molecule antagonists of the retinoid-related orphan receptor gamma (ROR-gamma) signaling pathway (AID 1159521; note: nearly all actives have a fitted effect of over 50% in size; note: potency is the fitted concentration of half-maximal effect)
Method in brief: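 Antagonist read-out: drop in luminescence (ONE-Glo) from an RORE-LUC reporter in CHO cells with doxycycline-inducible ROR-gamma; 2 hr compound pretreatment, 1 uM doxycycline, 16 hr incubation at 37 C.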

[8] = qHTS assay to identify small molecule agonists of the AP-1 signaling pathway - cell viability counter screen (AID 1159525; calls by dose curve; note: nearly all actives have a fitted effect of over 55% in size)
Method in brief: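 ME-180 AP-1-bla, 2500 cells/well, Opti-MEM + 0.5% dialyzed FBS; overnight 37 °C; cpd 15-pt titration, 5 h 37 °C; CellTiter-Glo 30 min RT; luminescence read; normalised to TOAB and DMSO controls.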

[9] = qHTS assay to identify small molecule agonists of the AP-1 signaling pathway (AID 1159526; calls by dose curve; note: potency is the fitted concentration of half-maximal effect; for activation: % is set by controls: 0 for no effect and ±100 for the full control effect)
[10] = target: Retinoic acid receptor RXR-alpha (Homo sapiens) (UniProt P19793); experiment: qHTS assay to identify small molecule agonists of the RXR signaling pathway (AID 1159527; calls by dose curve; note: % is set by controls: 0 for no effect and ±100 for the full control effect; nearly all actives have a fitted effect of over 35% in size)
Method in brief: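 Agonist-mode beta-lactamase reporter assay: HEK 293T RXR-alpha-UAS-bla cells treated 16 hr at 37 C with compounds, 9-cis retinoic acid as positive control. LiveBLAzer FRET substrate, 405 nm excitation, 460/530 nm emission.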

[11] = qHTS assay to identify small molecule agonists of the RXR signaling pathway - cell viability counter screen (AID 1159529)
Method in brief: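 CellTiter-Glo luminescence gave viability in the wells also read for beta-lactamase. Cells (RXR-alpha-UAS-bla HEK 293T, 2% charcoal-stripped FBS medium) had 5 hr plating, then 16 hr compound exposure at 37 C; tetraoctyl ammonium bromide served as positive control.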

[12] = qHTS assay to identify small molecule antagonists of the retinoid acid receptor (RAR) signaling pathway - cell viability counter screen (AID 1159551); note: % is set by controls: 0 for no effect and ±100 for the full control effect; nearly all actives have a fitted effect of over 35% in size
Method in brief: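 Retinol-stimulated (1 uM final) C3RL4 cells, compound 6 h, 37 C; readout CellTiter-Glo luminescence (ATP) after 30 min RT incubation.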

[13] = qHTS assay to identify small molecule antagonists of the retinoic acid receptor (RAR) signaling pathway (AID 1159552)
Method in brief: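 Luminescent RARE reporter read-out in C3RL4 cells: 6 hr co-treatment at 37 C of test compounds with retinol at 1 uM final. Cells plated overnight beforehand; luciferase reagent incubated 30 min at room temperature before reading.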

[14] = qHTS assay to identify small molecule agonists of the retinoic acid receptor (RAR) signaling pathway (AID 1159553); conditions: C3RL4 RARE luciferase reporter, agonist, 6 h; activation: at 73.3 µM (top of the series) unless noted; note: % is set by controls: 0 for no effect and ±100 for the full control effect
Method in brief: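 Reporter readout comes from luciferase under RARE control in C3RL4 cells; compound exposure lasts 6 hr at 37 C in 5% CO2, and luminescence is recorded following a 30 min room-temperature incubation with reagent.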

Sequence of Retinoic acid receptor RXR-alpha (Homo sapiens) (P19793 whole entry, looked up): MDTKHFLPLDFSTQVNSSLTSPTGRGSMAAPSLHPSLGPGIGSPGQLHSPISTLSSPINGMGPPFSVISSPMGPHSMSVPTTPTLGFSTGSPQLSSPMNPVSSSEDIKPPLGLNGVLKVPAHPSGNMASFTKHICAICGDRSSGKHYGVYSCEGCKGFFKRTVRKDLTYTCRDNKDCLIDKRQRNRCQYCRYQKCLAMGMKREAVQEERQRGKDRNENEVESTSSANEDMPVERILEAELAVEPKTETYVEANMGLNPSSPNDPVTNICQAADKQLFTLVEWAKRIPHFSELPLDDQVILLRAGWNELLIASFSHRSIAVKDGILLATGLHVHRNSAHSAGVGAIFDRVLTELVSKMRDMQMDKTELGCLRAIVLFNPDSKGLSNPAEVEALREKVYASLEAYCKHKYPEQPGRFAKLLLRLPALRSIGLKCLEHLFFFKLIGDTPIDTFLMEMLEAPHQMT

CCC/C=C/C=O
inactive: Potency [1] | Potency [2] | Potency [3] | Potency [4] | Potency [5] | Potency [6] | Potency [7] | Potency [8] | Potency [9] | Potency [10] | Potency [11] | Potency [12]

COc1cc([C@H]2Oc3cc([C@H]4Oc5cc(O)cc(O)c5C(=O)[C@@H]4O)ccc3O[C@@H]2CO)ccc1O
inactive: Potency [1] | Potency [2] | Potency [3] | Potency [4] | Potency [5] | Potency [6] | Potency [7] | Potency [8] | Potency [9] | Potency [10] | Potency [11] | Potency [12]

CC(=O)Oc1c(C)c(C)c2c(c1C)CC[C@@](C)(CCC[C@H](C)CCC[C@H](C)CCCC(C)C)O2
inactive: Potency [2] | Potency [3] | Potency [4] | Potency [5] | Potency [6] | Potency [7] | Potency [8] | Potency [9] | Potency [10] | Potency [11] | Potency [12] | Potency [13] | Potency [14]
49 µM (active) and inactive: Potency [1]

CC(C)(Oc1ccc(Cl)cc1)C(=O)O
inactive: Potency [1] | Potency [2] | Potency [3] | Potency [4] | Potency [5] | Potency [6] | Potency [7] | Potency [8] | Potency [9] | Potency [10] | Potency [12]

O=C(O)CCCCCCCCCCCC(=O)O
inactive: Potency [1] | Potency [2] | Potency [3] | Potency [4] | Potency [5] | Potency [6] | Potency [8] | Potency [9] | Potency [10] | Potency [11] | Potency [12] | Potency [13]
53.6 µM (active) and inactive: Potency [7]

C/C=C/C(=O)N(CC)c1ccccc1C
inactive: Potency [1] | Potency [2] | Potency [3] | Potency [4] | Potency [5] | Potency [6] | Potency [7] | Potency [8] | Potency [9] | Potency [10] | Potency [11] | Potency [12] | Potency [13]

C1COCCN1
inactive: Potency [1] | Potency [2] | Potency [3] | Potency [4] | Potency [5] | Potency [6] | Potency [7] | Potency [8] | Potency [9] | Potency [10] | Potency [11] | Potency [12] | Potency [13] | Potency [14]

O=[Se](O)O
active: Potency [6] 54.5 µM | Potency [7] 1.65 µM
inactive and 5.28 µM (active): Potency [9]
inactive: Potency [1] | Potency [2] | Potency [3] | Potency [4] | Potency [5] | activity, negative = cytotoxicity [6] -10.3% [at 19 µM] | Potency [8] | Potency [12] | Potency [13]

Brc1nc2ccccc2s1
inactive: Potency [1] | Potency [2] | Potency [3] | Potency [4] | Potency [5] | Potency [6] | Potency [7] | Potency [8] | Potency [9] | Potency [10] | Potency [11] | Potency [12] | Potency [13]

COc1ccc(C(=O)c2ccccc2O)c(O)c1
inactive: Potency [1] | Potency [2] | Potency [3] | Potency [4] | Potency [5] | Potency [6] | Potency [7] | Potency [8] | Potency [9] | Potency [10] | Potency [11] | Potency [12] | Potency [13]
